In PubChem BioAssay AID1159580 (chemical genetic matrix, 2015):
Several values for one entry are separate records, joined by “and”; a condition that tells them apart may be missing. Equal entries are not always repeated. Screen size: about 5,500 compounds; about 2,000 (36%) were called active. About 18% were inconclusive and are not listed. No stated cut-off is given here; in the data, active means normalized growth mostly below about 0.91 (no sharp cut-off); inconclusive means no clear call, values can overlap the other calls; inactive means mostly above about 0.92. This is one part of the list.

Assay: chemical genetic growth profiling, strain panel (AID 1159580);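 further: tested at 20 µM; growth read once vehicle control cultures reached saturation at 30 °C; 1 = growth at the plate median or of vehicle wells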
Details: S. cerevisiae deletion strains, growth OD
[1] = locus YAL013W, strain DEP1, stronger effect = lower value
[2] = locus YBR229C, strain ROT2, stronger effect = lower value
[3] = locus YDL101C, strain DUN1, stronger effect = lower value
[4] = locus YDR150W, strain NUM1, stronger effect = lower value
[5] = locus YEL061C, strain CIN8, stronger effect = lower value
[6] = locus YGR078C, strain PAC10, stronger effect = lower value
[7] = locus YHR030C, strain SLT2, stronger effect = lower value
[8] = locus YJR043C, strain POL32, stronger effect = lower value
[9] = locus YJR075W, strain HOC1, stronger effect = lower value
[10] = locus YLR039C, strain RIC1, stronger effect = lower value
[11] = locus YLR262C, strain YPT6, stronger effect = lower value
[12] = locus YMR263W, strain SAP30, stronger effect = lower value
[13] = locus YMR307W, strain GAS1, stronger effect = lower value
[14] = locus YNL153C, strain GIM3, stronger effect = lower value

Measured: normalized growth

CN1CC(CNC(=O)OCc2ccccc2)CC2c3cccc4c3c(cn4C)CC21 (centres undefined)
inactive: [1] 1.01 | locus YBR021W, strain FUR4, stronger effect = lower value 1.02 | [2] 1 | locus YCL029C, strain bik1, stronger effect = lower value 0.977 | locus YDL035C, strain GPR1, stronger effect = lower value 1.04 | locus YDL074C, strain BRE1, stronger effect = lower value 0.999 | [3] 0.978 | locus YDL185W, strain tfp1, stronger effect = lower value 0.97 | locus YDL192W, strain arf1, stronger effect = lower value 0.993 | locus YDR101C, strain arx1, stronger effect = lower value 0.995 | [4] 0.994 | locus YDR162C, strain NBP2, stronger effect = lower value 1.02 | locus YDR318W, strain mcm21, stronger effect = lower value 0.985 | locus YDR388W, stronger effect = lower value 0.987 | locus YDR502C, strain sam2, stronger effect = lower value 0.941 | [5] 0.992 | locus YER110C, stronger effect = lower value 0.972 | locus YER155C, strain BEM2, stronger effect = lower value 0.991 | locus YER167W, strain BCK2, stronger effect = lower value 1 | locus YGL078C, strain dbp3, stronger effect = lower value 0.995 | locus YGL086W, strain mad1, stronger effect = lower value 0.982 | locus YGL248W, strain PDE1, stronger effect = lower value 0.989 | [6] 0.995 | locus YGR135W, strain pre9, stronger effect = lower value 0.984 | locus YGR252W, strain gcn5, stronger effect = lower value 1.04 | [7] 0.998 and 0.982 | locus YHR079C, strain IRE1 (second series), stronger effect = lower value 0.965 | locus YHR079C, strain IRE1, stronger effect = lower value 0.972 | locus YHR094C, strain hxt1, stronger effect = lower value 0.988 | locus YHR129C, strain ARP1, stronger effect = lower value 0.999 | locus YHR200W, strain rpn10, stronger effect = lower value 0.985 | locus YIL066C, strain RNR3, stronger effect = lower value 1.01 | locus YIL073C, strain SPO22, stronger effect = lower value 0.911 | locus YIL125W, strain kgd1, stronger effect = lower value 1 | locus YIR030C, strain dcg1, stronger effect = lower value 0.986 | locus YJL095W, strain BCK1, stronger effect = lower value 0.957 and 0.968 | locus YJL134W, strain LCB3, stronger effect = lower value 0.995 | locus YJL168C, strain set2, stronger effect = lower value 1 | locus YJL187C, strain SWE1 (second series), stronger effect = lower value 0.973 | [8] 1.07 | locus YJR066W, strain TOR1, stronger effect = lower value 0.877 | [9] 0.981 | locus YKL009W, strain mrt4, stronger effect = lower value 0.979 | locus YKL068W, stronger effect = lower value 0.983 | locus YKL085W, strain MDH1 (second series), stronger effect = lower value 0.975 | locus YKL085W, strain MDH1, stronger effect = lower value 0.975 | locus YKR001C, strain vps1, stronger effect = lower value 0.996 | [10] 0.988 | locus YLR058C, strain SHM2, stronger effect = lower value 0.988 | locus YLR102C, strain apc9, stronger effect = lower value 0.986 | locus YLR113W, strain HOG1, stronger effect = lower value 1.03 | [11] 0.998 | locus YLR268W, strain sec22, stronger effect = lower value 0.986 | locus YLR330W, strain CHS5, stronger effect = lower value 0.993 | locus YLR342W, strain FKS1 (second series), stronger effect = lower value 1.07 | locus YLR371W, strain rom2, stronger effect = lower value 0.992 | locus YLR418C, strain cdc73, stronger effect = lower value 1.01 | locus YML016C, strain PPZ1, stronger effect = lower value 0.999 | locus YML032C, strain rad52, stronger effect = lower value 0.998 | locus YML124C, strain tub3, stronger effect = lower value 1 | locus YMR078C, strain ctf18, stronger effect = lower value 0.983 | locus YMR223W, strain ubp8, stronger effect = lower value 0.979 | [12] 0.979 | [13] 1.16 | locus YNL067W, strain RPL9B, stronger effect = lower value 0.96 | [14] 0.981 | locus YNL183C, strain NPR1, stronger effect = lower value 0.879 | locus YNL233W, strain BNI4, stronger effect = lower value 0.986 | locus YNL250W, strain rad50, stronger effect = lower value 0.971 | locus YNL271C, strain bni1, stronger effect = lower value 0.992 | locus YNL298W, strain CLA4, stronger effect = lower value 0.99 | locus YNL307C, strain MCK1, stronger effect = lower value 0.985 | locus YNR052C, strain pop2, stronger effect = lower value 0.975 | locus YOL012C, strain htz1 0.968 | locus YOL147C, strain pex11, stronger effect = lower value 0.989 | locus YOR061W, strain CKA2, stronger effect = lower value 0.994 | locus YOR069W, strain VPS5, stronger effect = lower value 0.997 | locus YOR136W, strain idh2, stronger effect = lower value 0.98 | locus YOR144C, strain elg1, stronger effect = lower value 1.01 | locus YOR184W, strain ser1, stronger effect = lower value 1 | locus YOR231W, strain MKK1, stronger effect = lower value 0.991 | locus YOR316C, strain cot1, stronger effect = lower value 0.979 | locus YPL256C, strain CLN2, stronger effect = lower value 0.986 | locus YPR119W, strain clb2, stronger effect = lower value 0.981 | locus YPR141C, strain kar3, stronger effect = lower value 0.988 | locus YPR163C, strain tif3, stronger effect = lower value 1 | locus YPR167C, strain met16, stronger effect = lower value 0.991 | strain wtn01, stronger effect = lower value 1.01

C[C@]12N[C@H](Cc3ccccc31)c1ccccc12
inactive: locus YAL040C, strain CLN3, stronger effect = lower value 1.04 | locus YCL061C, strain MRC1 (second series), stronger effect = lower value 0.988 | [4] 1 | locus YDR363W, strain ESC2, stronger effect = lower value 0.953 | locus YER002W, strain NOP16, stronger effect = lower value 0.964 | [6] 0.973 | [13] 1 | locus YNL128W, strain TEP1, stronger effect = lower value 0.992 | [14] 0.978 | locus YNL175C, strain NOP13, stronger effect = lower value 0.98 | locus YNL197C, strain WHI3, stronger effect = lower value 0.957 | locus YNL224C, strain SQS1, stronger effect = lower value 0.979 | locus YOR083W, strain WHI5 (second series), stronger effect = lower value 0.995

N#Cc1cccc(Cn2c(=O)oc3ccccc32)c1
inactive: [1] 0.988 | [2] 0.991 | [3] 0.977 | [4] 0.998 | [5] 0.989 | [6] 1 | locus YGR229C, strain SMI1, stronger effect = lower value 0.985 | [7] 0.907 | locus YHR087W, strain rtc3, stronger effect = lower value 0.988 | locus YJL187C, strain SWE1, stronger effect = lower value 0.996 | [8] 1 | [9] 0.986 | locus YKL190W, strain CNB1, stronger effect = lower value 1 | [10] 1.04 | locus YLR058C, strain SHM2 (second series), stronger effect = lower value 0.998 | locus YLR085C, strain ARP6, stronger effect = lower value 1.11 | [11] 1.01 | locus YML094W, strain GIM5, stronger effect = lower value 0.972 | locus YMR219W, strain ESC1, stronger effect = lower value 0.993 | [12] 0.995 | [14] 0.998 | locus YNL298W, strain CLA4 (second series), stronger effect = lower value 0.996 | locus YNL322C, strain KRE1, stronger effect = lower value 0.984 | locus YNR030W, strain Alg12, stronger effect = lower value 0.977 | locus YOL006C, strain TOP1, stronger effect = lower value 1.04 | locus YPL055C, strain LGE1, stronger effect = lower value 1.01 | locus YPL241C, strain CIN2, stronger effect = lower value 1.06 | locus YPR135W, strain CTF4, stronger effect = lower value 1
